This passage reports inhibition results from PubChem BioAssay AID463212 (Sanford-Burnham Center for Chemical Genomics, 2010).

Molecules are shown by their SMILES. Hit rate of the full screen: of about 330,000 compounds, about 4,400 (1.3%) were called active.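 Rule for the calls: active = growth inhibition of the mutant yeast at or above 50%; inactive = the rest.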 Shown is part of a subset that was picked to be rich in actives.

As a reminder, the inhibition is the relative decrease from the control value, in per cent.

This assay in a line: growth inhibition of tim23-1 ts yeast – luminescence, uHTS, primary screen (AID 463212).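 Note: temperature-sensitive mutant grown at 25 °C; plate controls were DMSO-treated mutant yeast for no effect and medium wells lacking yeast for full effect.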 The following applies: S. cerevisiae tim23-1 growth, BacTiter-Glo luminescence, 24 h; at 20 µM; hits give high values.
As for `CCOc1cc(NC(=O)Nc2ccccc2)c(OCC)cc1NC(=O)CC`, the inhibition is 7.41% (inactive).
With `O=[N+]([O-])c1ccc2c(c1)Nc1nc3ccccc3nc1N2` the figure was 59.9% (active); with `CC(=O)N1CCOc2ccc(S(=O)(=O)N3CCN(c4cccc(C(F)(F)F)c4)CC3)cc21`, 36.1% (inactive); with `Cc1ccc(S(=O)(=O)c2c[nH]c3ccc(C)cc3c2=O)cc1`, -5.69% (inactive).
For `CC(=O)Nc1sc2c(c1C(c1cccc(F)c1)N1CCN(CCO)CC1)CCCC2` (stereo not drawn), the inhibition was 14.7% (inactive).
As to `CCOc1ccccc1Oc1cn[nH]c1-c1ccc(OC)cc1O`, the inhibition was -69.3% (inactive).
As for `Oc1ccccc1CNc1ncc(Br)cc1Br`, the inhibition was 45.5% (inactive).
For `O=C(Nc1cccc(-c2nc3ncccc3o2)c1)c1ccco1`, the inhibition was 4.7% (inactive).
Turning to `COc1ccc(/C=C2/C(=O)N(c3ccccc3)N=C2C)c(OC)c1`, the inhibition is 52.9% (active).
As for `O=C(Nc1ccc(Br)cn1)c1ccc([N+](=O)[O-])o1`, the inhibition is 43.4% (inactive).
As for `Cc1cc(C)nc(SCc2ccccc2C#N)n1`, the inhibition was 8% (inactive).
With `CC(=O)Oc1ccc(N(C(C)=O)S(=O)(=O)c2ccc3ccccc3c2)cc1Br` the figure was 59.3% (active); with `S=C(Nc1ccc(Br)cc1Cl)N1CCC2(CC1)OCCO2`, 20.7% (inactive); with `O=C(/C=C/c1cccc(C(F)(F)F)c1)N1CCN(c2ccccn2)CC1`, 37.6% (inactive).
Under `CC(C)(C)c1ccc(C(=O)N2CCC(C(=O)N3CCCCC3)CC2)cc1` stands 13.5% (inactive); under `N#C/C(=C\c1ccccc1C(F)(F)F)C(=O)Nc1ccccc1F`, 71.2% (active); under `O=C(COc1ccc(Cl)cc1Cl)N/N=C/c1ccccn1`, 39% (inactive).
As to `Oc1c(Cl)cc(Cl)c(Cl)c1Cc1c(O)c(Cl)cc(Cl)c1Cl`, the inhibition is 94.9% (active).
With `CCOC(=O)C1=C(C)N(C[C@@H]2CC[C@@H](Cc3ccc(-c4ccccc4)cc3)O2)C(=O)NC1c1ccc([N+](=O)[O-])cc1` (stereo partly drawn) the figure was 34.6% (inactive); with `CCSC1=C(C#N)C(=O)n2c1cc1c2CCCC1`, 58% (active); with `CC/C(=N\NC(=S)NC(C)C)c1ccc(OC(F)F)cc1`, 30.3% (inactive).
Turning to `NS(=O)(=O)c1ccc(NC(=S)N2CCCC2)cc1`, the inhibition is -14.9% (inactive).
With `COc1cccc(CNC(=O)C2CCCN(S(=O)(=O)N3CC(C)CC(C)C3)C2)c1` (stereo not drawn) the figure was 27.8% (inactive).
Turning to `Cc1ccnc(NC(=O)CCC(=O)N(CC(=O)NCCc2ccccc2)Cc2cccs2)c1`, the inhibition is 6.97% (inactive).
Under `COc1cc(OC)c2c(-c3cccc(-c4cccc(N)c4)c3)cc(=O)oc2c1` stands 35.7% (inactive); under `CC(C)S(=O)(=O)c1csc(NC(=O)Nc2ccc(Cl)cc2)c1Cl`, 22.2% (inactive); under `COc1ccc(C(=O)Nc2cc(C)c(NC(=O)c3ccccc3OC)cn2)cc1`, 28.7% (inactive).
With `Cc1ccc(NC(=O)Cn2c(=O)n(CCC(=O)NC3CCN(Cc4ccccc4)CC3)c(=O)c3ccccc32)cc1` the figure was -1.05% (inactive); with `Clc1ccc(Nc2nc(-c3cccs3)cs2)nc1`, 70.7% (active); with `COc1ccc(/C(N)=N/OC(=O)Oc2ccccc2)cc1`, 14.8% (inactive).
On to `CCSc1sc(CC)cc1C=O`, for which the inhibition was -3.29% (inactive).
Turning to `CCOC(=O)NC(=O)/C(C#N)=C\c1ccccc1`, the inhibition was 4.67% (inactive).
Under `COc1ccc(C(=O)COC(=O)c2ccc3ccccc3n2)cc1` stands 40.7% (inactive); under `Cc1ccc2nc(/C(C#N)=C\c3ccc(OC(=O)c4cccs4)cc3)[nH]c2c1`, -4.69% (inactive).
Under `O=C(CN(C(=O)c1csnn1)c1ccc(Br)cc1)NC1CCCC1` stands 6.83% (inactive); under `CCOC(=O)c1c(NC(C)=O)sc2c(O)c(Br)ccc12`, 20.3% (inactive).
On to `C=CCOc1ccc(/C=C2/C(=O)ON=C2C)cc1OCC`, for which the inhibition is 22.6% (inactive).
For the compound `O=C(CNC(=O)c1cccs1)N/N=C/c1cccc(Br)c1`, the inhibition was 16.1% (inactive).
Under `C/C(=N/NC(=O)c1cc(Cl)ccc1O)C12CC3CC(CC(C3)C1)C2` stands 54.5% (active); under `C(=N\Nc1ccc2ccccc2n1)/c1ccc2c(c1)OCO2`, 18.7% (inactive).
With `O=C(COC(=O)Cc1ccc(Br)cc1)Nc1c(F)c(F)c(F)c(F)c1F` the figure was 5.57% (inactive); with `C=CCn1nc(-c2ccccc2)c2c(C)onc2c1=O`, 6.39% (inactive).
As to `CC(=O)N1N=C(c2ccncc2)OC1(Cc1ccccc1)Cc1ccccc1`, the inhibition was 52.9% (active).
With `O=C(N/N=C/c1cccnc1)c1ccc(NC(=O)c2ccc(F)cc2)cc1` the figure was 4.04% (inactive); with `CCCCC(NC(=O)c1cccc(Br)c1)C(=O)O` (stereo not drawn), 4.77% (inactive); with `Clc1cccc(-c2nc(NCC3CCCO3)c3ccccc3n2)c1` (stereo not drawn), 28.9% (inactive).
In the case of `Cc1ccccc1C(=O)NC(=S)Nc1ccc(N2CCN(C(=O)c3ccccc3)CC2)cc1`, the inhibition was -0.446% (inactive).
Turning to `Cc1ccc(S(=O)(=O)NC2CCCCCC2)cc1`, the inhibition is 51.4% (active).
Take `O=[N+]([O-])c1ccccc1S(=O)(=O)Nc1cccc2cccnc12`: the inhibition is 57.4% (active).
With `NS(=O)(=O)c1ccc(CCNS(=O)(=O)c2cccc3cccnc23)cc1`, the inhibition is 11.4% (inactive).
For the compound `C=CCn1c(=O)c(C(=O)Nc2ncccc2O)c(O)c2ccccc21`, the inhibition was 33.8% (inactive).
With `COc1cccc(CNc2ncc(-c3ccccc3)n2C)c1` the figure was -8.62% (inactive); with `Cc1ccc(N=Cc2c(O)cc(C)oc2=O)c(C)c1`, 96.2% (active).
With `CCCc1cc(=O)[nH]c(SCC(=O)OCc2ccccc2)n1` the figure was 6.03% (inactive); with `N#C/C(=C\c1ccc(O)c(O)c1)C(=O)NCc1ccccc1`, 12.3% (inactive).
With `CCNC(=O)c1cnn(-c2ccccc2)c1-c1ccccc1` the figure was 0.114% (inactive); with `CCCc1[nH]nc2c1C(c1ccc(Br)s1)C(C#N)=C(N)O2` (stereo not drawn), 86.6% (active); with `COc1cccc(N2C(=O)CN(Cc3ccccc3)C2=S)c1`, 44.3% (inactive).
Take `CCOc1ccccc1C1NC(=O)NC(C)=C1C(=O)OCc1ccco1` (stereo not drawn): the inhibition is 16% (inactive).
On to `Cc1ccc(C(=O)/C=C/c2c(C)nn(-c3ccccc3)c2Cl)cc1`, for which the inhibition was 36.5% (inactive).
Under `CN(CC(=O)Nc1ccc(F)cc1)C(=O)c1ccc(-c2ccc(Cl)cc2)o1` stands 36.9% (inactive).
Regarding `O=C(NCCCN1CCOCC1)c1cc(-c2cccc(O)c2)on1`, the inhibition is -0.573% (inactive).
With `O=C(Nc1ccc(S(=O)(=O)Nc2ccccn2)cc1)c1ccccc1` the figure was -13.7% (inactive); with `CC1(C)C2CCC1(C)C(OC(=O)c1ccc(O)cc1)C2` (stereo not drawn), 70% (active).
With `COCCOCCn1cnc2ccccc21` the figure was 2.15% (inactive); with `NS(=O)(=O)c1ccc(CCNC(=O)CNC(=O)Cc2ccccc2)cc1`, 7.58% (inactive).
With `O=C(Nc1cccc(F)c1)NC1CCCc2ccccc21` (stereo not drawn), the inhibition is 19.8% (inactive).
With `CC1Cn2c(nnc2-c2cccs2)S1` (stereo not drawn) the figure was 3.29% (inactive).
With `O=C(NCc1ccc2c(c1)OCO2)c1c(O)nc2sccn2c1=O` the figure was 68.2% (active); with `CC1CCN(C2=NC(=O)/C(=C/c3ccc(O)cc3)S2)CC1`, 31.9% (inactive).
In the case of `Cn1c2ccccc2c2c(C(=O)N3CCN(c4ccc(F)cc4)CC3)cn(C3CCCC3)c(=O)c21`, the inhibition is 31.3% (inactive).
With `O=S(=O)(c1ccccc1)c1nc(Cc2ccccc2)oc1N1CCOCC1` the figure was 7.56% (inactive).
With `COc1ccc(N2C(=O)CC(Sc3n[nH]c(-c4ccc(C)cc4)n3)C2=O)cc1` (stereo not drawn) the figure was 28.8% (inactive); with `CCCCn1c(=S)[nH]c2ccccc2c1=O`, 43.6% (inactive); with `O=C1CSC(=S)N1c1ccc(Cl)c(Cl)c1`, 53.7% (active).
As to `COc1cccc(N(CC(=O)NC2CCCCCC2)S(=O)(=O)c2ccccc2)c1`, the inhibition is 11.3% (inactive).
Take `CN1CCN(C(CNS(=O)(=O)c2cccs2)c2cccnc2)CC1` (stereo not drawn): the inhibition was 7.24% (inactive).
As for `Cc1nc2cc(S(=O)(=O)C(F)(F)F)ccc2s1`, the inhibition was -1.26% (inactive).
With `COc1cc(/C=C(\C#N)c2nc3ccccc3[nH]2)ccc1O` the figure was 56.4% (active); with `O=C(Oc1cccc(O)c1)C1CCCCC1`, 25.1% (inactive).
With `COc1ccc(NC(=O)NNC(=O)COc2cc(C)c(Cl)c(C)c2)c(OC)c1` the figure was -17.4% (inactive); with `CC1(c2ccccc2)CC(C)(C)N(C(=O)c2cc([N+](=O)[O-])cc([N+](=O)[O-])c2)c2ccccc21` (stereo not drawn), 4.81% (inactive).
In the case of `CCOC(=O)N1CCN(C(=O)c2cn(C)c3ccc(S(=O)(=O)N(CC)CC)cc3c2=O)CC1`, the inhibition is 2.29% (inactive).
For the compound `C(=N/N1CCN(c2ccccc2)CC1)/c1cccs1`, the inhibition is 15.3% (inactive).
Turning to `CCOC(=O)Cc1ncccc1C(=O)Nc1ccc(OC)cc1`, the inhibition is -4.31% (inactive).
With `Cc1nn(Cc2ccc(Cl)c(Cl)c2)c(C)c1NC(=O)c1cc(C2CC2)on1` the figure was 56.6% (active); with `Cn1nc(C(F)(F)F)c2cc(C(=O)N3CCOCC3)sc21`, 3.93% (inactive).
For `Cc1ccc(NC(=S)N2CCN(c3ncccn3)CC2)cc1C`, the inhibition is 19% (inactive).
For the compound `CC/C(O)=C1\C(=O)CC(C)(C)CC1=NCCc1nc2ccccc2[nH]1`, the inhibition was -7.57% (inactive).
With `Cn1nc(C(F)(F)F)cc1C(=O)O` the figure was -3.37% (inactive); with `COc1cc(NC(=O)c2ccc3c(c2)OCO3)ccc1NC(=O)c1cccs1`, -5.22% (inactive).
Turning to `CSCCC(NC(=O)COc1ccccc1)C(=O)N(C)CC(=O)Nc1ccc(C)cc1` (stereo not drawn), the inhibition was 8.43% (inactive).
With `COC(=O)C(C)NC(=O)COc1ccc2ccccc2c1` (stereo not drawn) the figure was 7.67% (inactive).
